PubChem BioAssay (Tox21)
Records with an inconclusive call do not appear. Calls of active or inactive are those of the source. Unless noted, the call rests on the fitted dose curve.

Legend:
[1] = qHTS assay to identify small molecule antagonists of the vitamin D receptor (VDR) signaling pathway - cell viability counter screen (AID 743225; active means well fitted curve in the direction sought with a large enough effect in the repeat runs; an effect the other way counts as inactive or inconclusive; further: on the % scale 0 is the no-effect control and ±100 the full control effect; nearly all actives have a fitted effect of over 50% in size)
Outline: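 Read-out: CellTiter-Glo luminescence measured 30 min after reagent addition at room temperature. Cells were VDR-bla HEK 293T exposed 16 h at 37C, 5% CO2, to compound with 3 nM final calcitriol agonist.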

[2] = qHTS assay to identify small molecule agonists of the NFkB signaling pathway (AID 1159509; active means well fitted curve in the direction sought with a large enough effect in the signal ratio in the repeat runs, not every such curve was filed as active; the % refers to the signal ratio; further: series mostly up to about 61 µM; on the % scale 0 is the no-effect control and ±100 the full control effect)
Outline: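 ME-180 NFkB-bla, 2,000 cells/well, overnight plating; cpd pinned in DMSO, 5 h 37 C; B/G FRET substrate 1.5 h RT; ex 405, em 460/530 nm.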

[3] = qHTS assay to identify small molecule agonists of the NFkB signaling pathway - cell viability counter screen (AID 1159515); further: series mostly up to about 61 µM; on the % scale 0 is the no-effect control and ±100 the full control effect; nearly all actives have a fitted effect of over 55% in size
Outline: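 Multiplexed viability readout: after the 5 hr compound exposure and 1.5 hr FRET substrate step, CellTiter-Glo reagent went into the same NFkB-bla ME-180 wells; ATP luminescence was measured after 30 min at room temperature.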

[4] = qHTS assay to identify small molecule agonists of the endoplasmic reticulum stress response signaling pathway (AID 1159516; active means well fitted activation curve with a large enough effect in the signal ratio in the repeat runs, not every such curve was filed as active; the % refers to the signal ratio; further: on the % scale 0 is the no-effect control and ±100 the full control effect)
Outline: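 Tox21 10K library screened in quantitative HTS format on ESRE-bla HeLa cells, a beta-lactamase reporter under ER stress response element control; 5 hr treatment, FRET read.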

[5] = qHTS assay to identify small molecule agonists of the endoplasmic reticulum stress response signaling pathway - cell viability counter screen (AID 1159517); further: nearly all actives have a fitted effect of over 50% in size; further: potency means the concentration at half of the fitted maximal effect; on activity change, negative = cytotoxicity: series mostly up to about 61 µM; on the % scale 0 is the no-effect control and ±100 the full control effect
Outline: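 ESRE-bla HeLa cells, 1,500 per well, seeded overnight then treated with compounds for 5 hr at 37 C. After the beta-lactamase read, viability in the same wells is measured by CellTiter-Glo luminescence after 30 min at room temperature.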

[6] = qHTS assay to identify small molecule antagonists of the retinoid-related orphan receptor gamma (ROR-gamma) signaling pathway - cell viability counter screen (AID 1159520; active means well fitted curve in the direction sought with a large enough effect in the repeat runs; an effect the other way counts as inactive or inconclusive; further: on the % scale 0 is the no-effect control and ±100 the full control effect; nearly all actives have a fitted effect of over 50% in size)
Outline: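 Tet-on ROR gamma CHO cells were given compounds for 2 hr, then doxycycline hyclate at 1 uM final, and incubated 16 hr at 37 C. Viability was measured as ATP content by CellTiter-Glo luminescence.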

[7] = molecular target: Nuclear receptor ROR-gamma (Homo sapiens) (UniProt P51449); experiment: qHTS assay to identify small molecule antagonists of the retinoid-related orphan receptor gamma (ROR-gamma) signaling pathway (AID 1159521; active means well fitted curve in the direction sought with a large enough effect in the repeat runs; an effect the other way counts as inactive or inconclusive;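 further: CHO cells with doxycycline inducible ROR-gamma driving an RORE luciferase reporter; top concentration of the series differs between compounds; on the % scale 0 is the no-effect control and ±100 the full control effect; nearly all actives have a fitted effect of over 50% in size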)
Outline: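 CHO Tet-on RORγ, RORE-luc reporter. Cpd 2 h pre-incubation, then dox hyclate 1 uM final, 16 h, 37 C/5% CO2. ONE-Glo luminescence; decrease = antagonist.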

[8] = qHTS assay to identify small molecule agonists of the AP-1 signaling pathway - cell viability counter screen (AID 1159525); further: nearly all actives have a fitted effect of over 55% in size
Outline: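 AP-1-bla ME-180 cells in Opti-MEM with 0.5% dialyzed FBS, compound exposure 5 h at 37 C in 15-point titration. Viability read in the same wells as ATP content by CellTiter-Glo luminescence, normalised to tetra-n-octylammonium bromide and DMSO controls.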

[9] = qHTS assay to identify small molecule agonists of the AP-1 signaling pathway (AID 1159526); further: on the % scale 0 is the no-effect control and ±100 the full control effect
[10] = qHTS assay to identify small molecule agonists of the vitamin D receptor (VDR) signaling pathway - cell viability counter screen (AID 743224; active means well fitted curve in the direction sought with a large enough effect in the repeat runs; an effect the other way counts as inactive or inconclusive)
Outline: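 Viability is measured in the same wells as the VDR-bla reporter assay: after 16 h compound treatment and 2 h substrate loading, CellTiter-Glo is added and luminescence read 30 min later.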

COC(=O)C1CC(=O)C(C(=O)OC)CC1=O (configuration not stated)
inactive: viability change, negative = cytotoxic [1] 3.99% [at 6.95 µM] | activation [2] 0.23% [at 6.95 µM] | activity, negative = cytotoxic [3] 4.94% [at 6.95 µM] | activation [4] 4.12% [at 6.95 µM] | activity change, negative = cytotoxicity [5] 4.71% [at 6.95 µM] | activity, negative = cytotoxicity [6] 6.36% [at 8.39 µM] | activity change, negative = inhibition [7] 0.663% [at 8.39 µM] | viability change, negative = cytotoxic [8] 2.24% [at 6.97 µM] | activation [9] 1.04% [at 6.97 µM]

O=C1CCCC(=O)O1
inactive: Potency [10] | outcome [2] | outcome [3] | outcome [4] | Potency [5] | outcome [6] | outcome [8] | outcome [9]

Brc1ccc(-c2ccccc2)cc1
inactive: Potency [10] | outcome [1] | outcome [2] | outcome [3] | outcome [4] | Potency [5] | outcome [6] | outcome [7] | outcome [8] | outcome [9]

Cc1nc2n(c(=O)c1CCN1CCC(c3noc4cc(F)ccc34)CC1)CCC[C@H]2O
inactive: Potency [10] | outcome [1] | outcome [2] | outcome [3] | outcome [4] | Potency [5] | activity, negative = cytotoxicity [6] 0.561% [at 19 µM] | activity change, negative = inhibition [7] 29.3% [at 19 µM] | viability change, negative = cytotoxic [8] 2.97% [at 15.8 µM] | activation [9] 6.23% [at 15.8 µM]

CCN1CCc2nc(N)oc2CC1
inactive: Potency [10] | outcome [2] | outcome [3] | outcome [4] | Potency [5] | outcome [6] | outcome [8] | outcome [9]

CC(CC=O)CCCC(C)(C)O (configuration not stated)
inactive: outcome [1] | outcome [2] | outcome [3] | outcome [4] | Potency [5] | outcome [6] | outcome [7] | outcome [8] | outcome [9]

COc1cc(N)ccc1C
inactive: outcome [1] | outcome [2] | outcome [3] | outcome [4] | Potency [5] | outcome [6] | outcome [7] | outcome [8] | outcome [9]

O=C1CC(c2ccc(Cl)cc2)CC(=O)N1
inactive: outcome [1] | outcome [2] | outcome [3] | outcome [4] | Potency [5] | outcome [6] | outcome [7] | outcome [8] | outcome [9]

CCOCCOCCOCC
inactive: Potency [10] | outcome [1] | outcome [2] | outcome [3] | outcome [4] | Potency [5] | outcome [6] | outcome [8] | outcome [9]

OCCC(F)(F)C(F)(F)C(F)(F)C(F)(F)C(F)(F)C(F)(F)C(F)(F)C(F)(F)F
inactive: outcome [1] | outcome [2] | outcome [3] | outcome [4] | Potency [5] | outcome [6] | outcome [7] | outcome [8] | outcome [9]

Nc1ccc2cc(S(=O)(=O)O)cc(O)c2c1
inactive: outcome [1] | outcome [2] | outcome [3] | outcome [4] | Potency [5] | outcome [6] | outcome [7] | outcome [8] | outcome [9]

CCC(CC)CO
inactive: outcome [1] | outcome [2] | outcome [3] | outcome [4] | Potency [5] | outcome [6] | outcome [7] | outcome [8] | outcome [9]

O=C(Nc1ccc(Cl)c(Cl)c1)C1CC1
inactive: outcome [1] | outcome [2] | outcome [3] | outcome [4] | Potency [5] | outcome [6] | outcome [7] | outcome [8] | outcome [9]

COc1cc2c(cc1OC)[C@@H]1CC(=O)[C@@H](CC(C)C)CN1CC2
inactive: Potency [10] | outcome [2] | outcome [3] | outcome [4] | Potency [5] | outcome [6] | outcome [8] | outcome [9]

Cc1cccc(OCC(O)CNC(C)(C)C)c1C (configuration not stated)
inactive: Potency [10] | outcome [1] | outcome [2] | outcome [3] | outcome [4] | Potency [5] | outcome [6] | outcome [8] | outcome [9]

CN(C)C(=O)CNC(=O)Cc1ccccc1
inactive: outcome [1] | outcome [2] | outcome [3] | outcome [4] | Potency [5] | outcome [6] | outcome [7] | outcome [8] | outcome [9]

CCOCCOC(=O)/C=C/c1ccc(OC)cc1
inactive: Potency [10] | outcome [1] | outcome [2] | outcome [3] | outcome [4] | Potency [5] | outcome [6] | outcome [7] | outcome [8] | outcome [9]

CC(C)(C)NC(N)=O
inactive: Potency [10] | outcome [1] | outcome [2] | outcome [3] | outcome [4] | Potency [5] | outcome [6] | outcome [7] | outcome [8] | outcome [9]

COc1nccnc1NS(=O)(=O)c1ccc(N)cc1
inactive: Potency [10] | outcome [1] | outcome [2] | outcome [3] | outcome [4] | Potency [5] | outcome [6] | outcome [8] | outcome [9]

CCCCOC(=O)c1ccccc1
inactive: Potency [10] | outcome [1] | outcome [2] | outcome [3] | outcome [4] | Potency [5] | outcome [6] | outcome [7] | outcome [8] | outcome [9]

Cc1cccc(C)c1OCC(C)N (configuration not stated)
inactive: outcome [1] | outcome [2] | outcome [3] | outcome [4] | Potency [5] | outcome [6] | outcome [7] | outcome [8] | outcome [9]

CC1(C)S[C@@H]2[C@H](N=CN3CCCCCC3)C(=O)N2[C@H]1C(=O)O
inactive: Potency [10] | outcome [1] | outcome [2] | outcome [3] | outcome [4] | Potency [5] | outcome [6] | outcome [7] | outcome [8] | outcome [9]

Cc1cccc(C)c1NC(=O)c1ccccc1C(=O)O
inactive: outcome [1] | outcome [2] | outcome [3] | outcome [4] | Potency [5] | outcome [6] | outcome [7] | outcome [8] | outcome [9]

N#Cc1ccc(C(=O)O)cc1
inactive: Potency [10] | outcome [1] | outcome [2] | outcome [3] | outcome [4] | Potency [5] | outcome [6] | outcome [7] | outcome [8] | outcome [9]

CCOc1cc(NC(C)=O)ccc1C(=O)OC
inactive: outcome [1] | outcome [2] | outcome [3] | outcome [4] | Potency [5] | outcome [6] | outcome [7] | outcome [8] | outcome [9]

Nc1nnc(-c2cccc(Cl)c2Cl)c(N)n1
inactive: Potency [10] | outcome [1] | outcome [2] | outcome [3] | outcome [4] | Potency [5] | outcome [6] | outcome [7] | outcome [8] | outcome [9]

O=C(OCc1ccccc1)C(=O)OCc1ccccc1
inactive: outcome [1] | outcome [2] | outcome [3] | outcome [4] | Potency [5] | outcome [6] | outcome [7] | outcome [8] | outcome [9]

Cc1ccsc1/C=C/C1=NCCCN1C
inactive: Potency [10] | outcome [1] | outcome [2] | outcome [3] | outcome [4] | Potency [5] | outcome [6] | outcome [8] | outcome [9]

CN(C)c1ccc(C=O)cc1
inactive: Potency [10] | outcome [2] | outcome [3] | outcome [4] | Potency [5] | outcome [6] | outcome [8] | outcome [9]

Cc1cc(Cl)c(C)cc1Cl
inactive: Potency [10] | outcome [1] | outcome [2] | outcome [3] | outcome [4] | outcome [6] | outcome [8] | outcome [9]
active: Potency [5] 54.9 µM

O=C(OCC(COC(=O)c1cccnc1)(COC(=O)c1cccnc1)COC(=O)c1cccnc1)c1cccnc1
inactive: Potency [10] | outcome [1] | outcome [2] | outcome [3] | outcome [4] | Potency [5] | outcome [6] | outcome [7] | outcome [8] | outcome [9]

CC(=C(CCOC(=O)C(C)C)SSC(CCOC(=O)C(C)C)=C(C)N(C=O)Cc1cnc(C)nc1N)N(C=O)Cc1cnc(C)nc1N
inactive: Potency [10] | outcome [1] | outcome [2] | outcome [3] | outcome [4] | Potency [5] | outcome [7] | outcome [8] | outcome [9]

COCCc1ccc(OCC2CO2)cc1 (configuration not stated)
inactive: Potency [10] | outcome [1] | outcome [2] | outcome [3] | outcome [4] | Potency [5] | outcome [6] | outcome [8] | outcome [9]

O=C(CCN1CCN(CCO)CC1)N1c2ccccc2Sc2ccc(C(F)(F)F)cc21
inactive: outcome [1] | outcome [2] | outcome [3] | outcome [4] | Potency [5] | outcome [7] | outcome [8] | outcome [9]

Cc1c(I)c(=O)n(-c2ccccc2)n1C
inactive: Potency [10] | outcome [1] | outcome [2] | outcome [3] | outcome [4] | Potency [5] | outcome [6] | outcome [8] | outcome [9]

CC/C=C\CC1=C(C)CCC1=O
inactive: Potency [10] | outcome [2] | outcome [3] | outcome [4] | Potency [5] | outcome [7] | outcome [8] | outcome [9]

CCc1ccc(C=O)cc1
inactive: Potency [10] | outcome [1] | outcome [2] | outcome [3] | outcome [4] | Potency [5] | outcome [6] | outcome [8] | outcome [9]

OC[C@H](Cc1cccc(O)c1)[C@H](CO)Cc1cccc(O)c1
inactive: Potency [10] | outcome [1] | outcome [2] | outcome [3] | outcome [4] | Potency [5] | outcome [7] | outcome [8] | outcome [9]

C[Si](C)(C)C
inactive: outcome [1] | outcome [2] | outcome [3] | outcome [4] | Potency [5] | outcome [8] | outcome [9]
